Test results reported in ChEMBL document CHEMBL1961873, “Compounds: GSK PKIS; Assays: Nanosyn kinase panel” (2012).

Columns and labels:
[1] = molecular target: T1, Inhibitor of nuclear factor kappa-B kinase subunit epsilon (Homo sapiens) (UniProt Q14164); conditions: at 1 µM;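 also: reported values are averaged percent inhibition figures against human IKKε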
T1 sequence (whole entry): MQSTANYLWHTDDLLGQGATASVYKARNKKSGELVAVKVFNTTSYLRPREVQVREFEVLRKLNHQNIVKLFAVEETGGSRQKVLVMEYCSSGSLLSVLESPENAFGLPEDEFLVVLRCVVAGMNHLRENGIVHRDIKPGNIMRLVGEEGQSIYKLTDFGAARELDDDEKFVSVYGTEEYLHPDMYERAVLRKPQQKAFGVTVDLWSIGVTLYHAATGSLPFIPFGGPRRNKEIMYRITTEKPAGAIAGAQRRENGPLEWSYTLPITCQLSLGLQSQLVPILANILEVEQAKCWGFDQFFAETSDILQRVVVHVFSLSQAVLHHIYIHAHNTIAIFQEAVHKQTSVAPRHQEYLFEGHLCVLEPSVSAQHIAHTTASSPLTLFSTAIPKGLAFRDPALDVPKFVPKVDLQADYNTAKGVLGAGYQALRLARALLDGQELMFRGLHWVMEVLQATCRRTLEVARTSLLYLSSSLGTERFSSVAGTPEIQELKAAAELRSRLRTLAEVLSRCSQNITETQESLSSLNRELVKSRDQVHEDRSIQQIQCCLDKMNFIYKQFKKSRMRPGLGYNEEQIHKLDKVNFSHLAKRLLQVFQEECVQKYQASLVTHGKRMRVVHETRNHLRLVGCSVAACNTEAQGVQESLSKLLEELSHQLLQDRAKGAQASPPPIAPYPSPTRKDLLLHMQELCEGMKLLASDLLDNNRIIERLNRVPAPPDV

[2] = molecular target: T2, Serine/threonine-protein kinase Nek1 (Homo sapiens) (UniProt Q96PY6); conditions: at 0.1 µM
T2 sequence (whole entry): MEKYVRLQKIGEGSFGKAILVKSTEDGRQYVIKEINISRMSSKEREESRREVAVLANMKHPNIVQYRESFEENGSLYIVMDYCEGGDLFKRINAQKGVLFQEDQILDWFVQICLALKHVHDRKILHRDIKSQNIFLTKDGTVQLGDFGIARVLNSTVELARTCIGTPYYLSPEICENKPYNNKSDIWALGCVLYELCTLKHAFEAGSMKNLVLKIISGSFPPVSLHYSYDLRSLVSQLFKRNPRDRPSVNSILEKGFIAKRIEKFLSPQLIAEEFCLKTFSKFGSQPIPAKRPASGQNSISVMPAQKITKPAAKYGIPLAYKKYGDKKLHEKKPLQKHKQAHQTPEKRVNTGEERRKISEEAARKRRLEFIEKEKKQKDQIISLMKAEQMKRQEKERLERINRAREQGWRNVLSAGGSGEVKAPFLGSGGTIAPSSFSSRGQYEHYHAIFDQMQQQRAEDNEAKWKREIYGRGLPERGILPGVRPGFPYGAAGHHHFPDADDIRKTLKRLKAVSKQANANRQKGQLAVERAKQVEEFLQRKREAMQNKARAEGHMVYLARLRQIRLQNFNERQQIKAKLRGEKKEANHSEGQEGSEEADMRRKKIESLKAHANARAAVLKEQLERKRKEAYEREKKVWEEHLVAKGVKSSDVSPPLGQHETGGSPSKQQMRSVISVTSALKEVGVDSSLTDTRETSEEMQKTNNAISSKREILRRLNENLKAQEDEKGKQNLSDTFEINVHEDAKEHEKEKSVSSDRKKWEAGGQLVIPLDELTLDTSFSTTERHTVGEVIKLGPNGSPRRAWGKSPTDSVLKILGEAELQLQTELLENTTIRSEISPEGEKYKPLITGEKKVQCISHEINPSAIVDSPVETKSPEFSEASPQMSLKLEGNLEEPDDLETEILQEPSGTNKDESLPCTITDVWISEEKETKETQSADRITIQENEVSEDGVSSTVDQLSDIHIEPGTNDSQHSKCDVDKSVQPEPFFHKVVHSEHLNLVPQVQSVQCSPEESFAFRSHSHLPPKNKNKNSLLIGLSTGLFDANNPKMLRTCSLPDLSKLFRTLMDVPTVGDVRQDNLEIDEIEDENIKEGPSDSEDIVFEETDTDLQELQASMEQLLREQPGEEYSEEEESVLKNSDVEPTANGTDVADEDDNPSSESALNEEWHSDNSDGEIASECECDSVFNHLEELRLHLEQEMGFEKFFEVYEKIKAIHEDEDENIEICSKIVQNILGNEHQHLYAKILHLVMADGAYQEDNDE

[3] = molecular target: T2, Serine/threonine-protein kinase Nek1 (Homo sapiens); conditions: at 1 µM
[4] = molecular target: T3, Serine/threonine-protein kinase Nek2 (Homo sapiens) (UniProt P51955); conditions: at 0.1 µM
T3 sequence (whole entry): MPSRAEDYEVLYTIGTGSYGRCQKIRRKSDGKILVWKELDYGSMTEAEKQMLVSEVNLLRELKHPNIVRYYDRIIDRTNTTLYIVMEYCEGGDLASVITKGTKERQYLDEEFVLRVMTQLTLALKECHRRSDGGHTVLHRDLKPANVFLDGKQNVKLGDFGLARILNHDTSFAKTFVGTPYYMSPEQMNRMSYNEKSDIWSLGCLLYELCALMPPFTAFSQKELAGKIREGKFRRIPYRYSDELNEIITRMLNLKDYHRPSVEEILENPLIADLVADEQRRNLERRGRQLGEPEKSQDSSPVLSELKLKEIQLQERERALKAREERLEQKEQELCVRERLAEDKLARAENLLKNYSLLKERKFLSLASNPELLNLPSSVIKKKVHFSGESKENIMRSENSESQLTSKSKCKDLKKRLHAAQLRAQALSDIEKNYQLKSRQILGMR

[5] = molecular target: T3, Serine/threonine-protein kinase Nek2 (Homo sapiens); conditions: at 1 µM
[6] = molecular target: Serine/threonine-protein kinase Nek6 (Homo sapiens) (UniProt Q9HC98); conditions: at 0.1 µM
Serine/threonine-protein kinase Nek6 (Homo sapiens), sequence (Q9HC98 whole entry): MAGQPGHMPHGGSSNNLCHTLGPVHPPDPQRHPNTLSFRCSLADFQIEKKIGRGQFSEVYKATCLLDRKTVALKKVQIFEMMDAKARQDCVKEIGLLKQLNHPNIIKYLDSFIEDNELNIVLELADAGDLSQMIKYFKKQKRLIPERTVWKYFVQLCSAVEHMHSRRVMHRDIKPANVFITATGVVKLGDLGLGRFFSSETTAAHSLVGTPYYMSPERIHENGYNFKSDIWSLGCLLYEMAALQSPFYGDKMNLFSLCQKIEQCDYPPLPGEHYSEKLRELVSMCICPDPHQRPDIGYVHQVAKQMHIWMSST

[7] = molecular target: Serine/threonine-protein kinase Nek6 (Homo sapiens) (UniProt Q9HC98); conditions: at 1 µM
[8] = molecular target: Serine/threonine-protein kinase Nek7 (Homo sapiens) (UniProt Q8TDX7); conditions: at 0.1 µM
Serine/threonine-protein kinase Nek7 (Homo sapiens), sequence (Q8TDX7 whole entry, looked up): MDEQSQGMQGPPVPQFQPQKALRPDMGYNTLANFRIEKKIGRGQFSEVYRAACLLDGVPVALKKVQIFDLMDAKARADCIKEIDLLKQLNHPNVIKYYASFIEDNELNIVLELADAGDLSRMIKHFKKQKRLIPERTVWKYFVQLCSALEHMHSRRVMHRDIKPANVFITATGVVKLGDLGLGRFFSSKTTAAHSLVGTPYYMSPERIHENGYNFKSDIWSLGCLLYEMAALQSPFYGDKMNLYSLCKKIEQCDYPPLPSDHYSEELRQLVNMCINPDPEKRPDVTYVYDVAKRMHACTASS

[9] = molecular target: Serine/threonine-protein kinase Nek7 (Homo sapiens) (UniProt Q8TDX7); conditions: at 1 µM
[10] = molecular target: T4, Serine/threonine-protein kinase Nek9 (Homo sapiens) (UniProt Q8TD19); conditions: at 0.1 µM
T4 sequence (whole entry): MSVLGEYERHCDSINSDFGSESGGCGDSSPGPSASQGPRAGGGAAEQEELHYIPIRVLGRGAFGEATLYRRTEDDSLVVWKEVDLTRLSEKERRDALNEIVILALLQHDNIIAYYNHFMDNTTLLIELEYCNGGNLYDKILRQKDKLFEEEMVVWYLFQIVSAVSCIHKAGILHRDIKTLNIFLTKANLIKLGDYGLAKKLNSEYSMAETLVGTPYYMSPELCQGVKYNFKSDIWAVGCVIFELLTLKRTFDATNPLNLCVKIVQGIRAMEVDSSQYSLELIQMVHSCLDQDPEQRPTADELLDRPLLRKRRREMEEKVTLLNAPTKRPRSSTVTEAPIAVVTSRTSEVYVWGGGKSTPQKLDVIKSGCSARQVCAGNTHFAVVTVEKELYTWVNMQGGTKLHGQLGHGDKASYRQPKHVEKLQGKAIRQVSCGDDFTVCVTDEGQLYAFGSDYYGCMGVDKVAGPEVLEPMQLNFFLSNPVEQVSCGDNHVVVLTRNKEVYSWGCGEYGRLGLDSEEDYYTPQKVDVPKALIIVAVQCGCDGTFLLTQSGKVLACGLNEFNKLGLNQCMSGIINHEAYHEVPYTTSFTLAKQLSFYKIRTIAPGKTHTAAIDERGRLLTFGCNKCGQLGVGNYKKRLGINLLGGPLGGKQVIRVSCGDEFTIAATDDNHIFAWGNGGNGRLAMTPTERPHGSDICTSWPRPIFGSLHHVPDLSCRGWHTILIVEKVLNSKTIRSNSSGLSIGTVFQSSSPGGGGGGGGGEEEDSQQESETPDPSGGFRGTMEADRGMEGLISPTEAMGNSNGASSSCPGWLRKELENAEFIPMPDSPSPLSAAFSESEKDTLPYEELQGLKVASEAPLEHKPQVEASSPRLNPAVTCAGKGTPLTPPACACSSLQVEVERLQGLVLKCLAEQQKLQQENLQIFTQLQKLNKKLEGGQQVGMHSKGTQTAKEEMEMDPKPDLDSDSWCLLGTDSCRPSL

[11] = molecular target: T4, Serine/threonine-protein kinase Nek9 (Homo sapiens); conditions: at 1 µM
[12] = molecular target: Serine/threonine-protein kinase PLK1 (Homo sapiens) (UniProt P53350); conditions: at 0.1 µM
Serine/threonine-protein kinase PLK1 (Homo sapiens), sequence (P53350 whole entry): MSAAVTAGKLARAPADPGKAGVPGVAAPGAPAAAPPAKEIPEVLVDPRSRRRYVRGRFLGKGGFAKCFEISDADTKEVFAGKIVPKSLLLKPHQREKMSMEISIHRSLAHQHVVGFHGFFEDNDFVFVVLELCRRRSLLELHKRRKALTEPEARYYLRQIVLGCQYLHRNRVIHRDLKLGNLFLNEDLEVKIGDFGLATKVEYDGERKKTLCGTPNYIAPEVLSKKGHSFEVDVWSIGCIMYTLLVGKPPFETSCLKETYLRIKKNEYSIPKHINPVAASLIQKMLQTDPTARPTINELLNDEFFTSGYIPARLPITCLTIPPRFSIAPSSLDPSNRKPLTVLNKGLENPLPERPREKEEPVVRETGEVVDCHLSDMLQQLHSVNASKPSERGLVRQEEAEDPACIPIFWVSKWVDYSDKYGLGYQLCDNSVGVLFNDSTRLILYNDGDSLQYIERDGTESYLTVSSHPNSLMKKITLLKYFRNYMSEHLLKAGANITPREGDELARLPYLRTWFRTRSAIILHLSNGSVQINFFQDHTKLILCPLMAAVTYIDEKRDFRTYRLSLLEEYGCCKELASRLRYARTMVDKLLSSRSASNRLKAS

[13] = molecular target: Serine/threonine-protein kinase PLK1 (Homo sapiens) (UniProt P53350); conditions: at 1 µM
[14] = molecular target: T5, Dual specificity protein kinase TTK (Homo sapiens) (UniProt P33981); conditions: at 0.1 µM
T5 sequence (whole entry): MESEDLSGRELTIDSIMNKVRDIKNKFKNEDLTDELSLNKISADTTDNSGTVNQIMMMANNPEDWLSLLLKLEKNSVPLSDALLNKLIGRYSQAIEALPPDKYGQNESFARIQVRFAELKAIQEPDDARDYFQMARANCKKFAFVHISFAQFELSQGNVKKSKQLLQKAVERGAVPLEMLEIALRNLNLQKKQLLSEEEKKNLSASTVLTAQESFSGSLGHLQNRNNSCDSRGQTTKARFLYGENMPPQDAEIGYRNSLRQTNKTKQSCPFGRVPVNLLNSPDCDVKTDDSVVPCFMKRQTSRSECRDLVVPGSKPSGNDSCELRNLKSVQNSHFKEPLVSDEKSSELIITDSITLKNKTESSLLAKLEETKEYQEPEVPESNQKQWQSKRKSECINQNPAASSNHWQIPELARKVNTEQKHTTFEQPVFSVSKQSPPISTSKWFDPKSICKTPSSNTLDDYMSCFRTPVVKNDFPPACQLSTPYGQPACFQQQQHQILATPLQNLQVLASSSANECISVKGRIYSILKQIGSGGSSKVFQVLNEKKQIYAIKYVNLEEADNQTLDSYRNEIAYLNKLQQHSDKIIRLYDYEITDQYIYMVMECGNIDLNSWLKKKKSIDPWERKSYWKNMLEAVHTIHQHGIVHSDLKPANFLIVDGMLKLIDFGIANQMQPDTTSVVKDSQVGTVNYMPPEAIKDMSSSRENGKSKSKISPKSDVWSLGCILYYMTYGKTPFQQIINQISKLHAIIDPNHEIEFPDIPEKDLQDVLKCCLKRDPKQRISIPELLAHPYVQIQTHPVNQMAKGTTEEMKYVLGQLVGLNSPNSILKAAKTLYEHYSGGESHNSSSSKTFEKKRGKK

[15] = tested on: T6, Receptor-type tyrosine-protein kinase FLT3 (Homo sapiens), P36888 [D835Y]; conditions: at 1 µM
T6 sequence (whole entry): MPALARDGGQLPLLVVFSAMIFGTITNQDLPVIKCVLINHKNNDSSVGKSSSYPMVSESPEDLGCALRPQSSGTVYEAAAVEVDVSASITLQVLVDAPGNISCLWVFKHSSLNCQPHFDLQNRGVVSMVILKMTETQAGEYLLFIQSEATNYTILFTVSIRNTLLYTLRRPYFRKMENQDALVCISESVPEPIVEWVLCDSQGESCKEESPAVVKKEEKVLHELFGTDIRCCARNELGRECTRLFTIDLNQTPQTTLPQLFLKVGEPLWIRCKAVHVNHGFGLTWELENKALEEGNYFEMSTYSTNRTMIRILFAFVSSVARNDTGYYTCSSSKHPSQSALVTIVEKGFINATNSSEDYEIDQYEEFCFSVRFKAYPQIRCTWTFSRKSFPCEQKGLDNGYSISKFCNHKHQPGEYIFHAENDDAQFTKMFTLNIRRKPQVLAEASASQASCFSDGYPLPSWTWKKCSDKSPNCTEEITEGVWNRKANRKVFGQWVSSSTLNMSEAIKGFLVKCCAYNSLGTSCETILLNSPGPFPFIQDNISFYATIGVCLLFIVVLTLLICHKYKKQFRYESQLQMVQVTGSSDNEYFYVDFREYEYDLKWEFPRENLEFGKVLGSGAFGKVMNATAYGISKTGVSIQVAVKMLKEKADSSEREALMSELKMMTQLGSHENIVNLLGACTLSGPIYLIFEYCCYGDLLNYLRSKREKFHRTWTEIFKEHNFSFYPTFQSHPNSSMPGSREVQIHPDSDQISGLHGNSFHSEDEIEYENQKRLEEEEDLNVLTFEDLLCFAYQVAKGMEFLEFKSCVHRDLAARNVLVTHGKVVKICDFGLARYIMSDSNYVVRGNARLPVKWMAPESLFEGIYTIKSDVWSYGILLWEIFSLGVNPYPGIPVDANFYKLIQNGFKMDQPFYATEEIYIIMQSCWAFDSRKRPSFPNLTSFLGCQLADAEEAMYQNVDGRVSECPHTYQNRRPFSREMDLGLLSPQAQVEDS

[16] = molecular target: Vascular endothelial growth factor receptor 3 (Homo sapiens) (UniProt P35916); conditions: at 0.1 µM
Vascular endothelial growth factor receptor 3 (Homo sapiens), sequence (P35916 whole entry): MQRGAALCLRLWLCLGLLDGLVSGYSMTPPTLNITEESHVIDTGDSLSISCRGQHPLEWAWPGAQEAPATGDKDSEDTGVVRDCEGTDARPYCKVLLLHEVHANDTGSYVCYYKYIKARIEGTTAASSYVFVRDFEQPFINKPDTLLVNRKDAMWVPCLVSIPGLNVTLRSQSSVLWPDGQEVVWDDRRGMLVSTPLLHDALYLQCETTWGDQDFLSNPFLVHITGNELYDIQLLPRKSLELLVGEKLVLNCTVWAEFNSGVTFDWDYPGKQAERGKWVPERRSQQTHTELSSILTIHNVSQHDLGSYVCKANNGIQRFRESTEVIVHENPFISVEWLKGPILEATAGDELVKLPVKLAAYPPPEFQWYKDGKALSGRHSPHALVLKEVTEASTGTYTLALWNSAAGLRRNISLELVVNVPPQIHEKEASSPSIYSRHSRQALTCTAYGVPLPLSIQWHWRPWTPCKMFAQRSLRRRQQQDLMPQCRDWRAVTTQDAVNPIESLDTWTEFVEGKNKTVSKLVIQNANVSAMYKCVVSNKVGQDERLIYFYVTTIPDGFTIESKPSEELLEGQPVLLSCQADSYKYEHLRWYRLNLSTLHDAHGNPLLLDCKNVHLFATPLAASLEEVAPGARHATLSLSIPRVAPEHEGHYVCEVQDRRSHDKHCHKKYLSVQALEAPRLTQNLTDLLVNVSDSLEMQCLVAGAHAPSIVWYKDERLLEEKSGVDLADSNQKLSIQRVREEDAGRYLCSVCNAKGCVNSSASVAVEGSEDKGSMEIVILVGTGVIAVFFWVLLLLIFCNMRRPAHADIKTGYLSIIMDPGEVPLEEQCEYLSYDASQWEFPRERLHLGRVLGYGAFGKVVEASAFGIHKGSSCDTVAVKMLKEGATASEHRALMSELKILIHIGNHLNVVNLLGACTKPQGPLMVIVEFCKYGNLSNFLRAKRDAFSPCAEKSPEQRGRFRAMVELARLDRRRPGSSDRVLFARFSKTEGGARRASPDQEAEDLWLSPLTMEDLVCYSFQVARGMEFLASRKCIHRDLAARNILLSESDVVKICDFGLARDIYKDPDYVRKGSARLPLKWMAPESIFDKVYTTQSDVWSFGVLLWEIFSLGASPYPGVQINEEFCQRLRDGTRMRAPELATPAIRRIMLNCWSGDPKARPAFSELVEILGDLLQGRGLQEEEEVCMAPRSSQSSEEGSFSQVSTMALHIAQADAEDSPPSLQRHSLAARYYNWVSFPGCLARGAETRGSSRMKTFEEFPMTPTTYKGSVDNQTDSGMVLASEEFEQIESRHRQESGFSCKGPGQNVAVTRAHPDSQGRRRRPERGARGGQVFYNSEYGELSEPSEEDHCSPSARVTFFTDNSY

[17] = molecular target: Vascular endothelial growth factor receptor 3 (Homo sapiens) (UniProt P35916); conditions: at 1 µM
[18] = molecular target: Macrophage colony-stimulating factor 1 receptor (Homo sapiens) (UniProt P07333); conditions: at 0.1 µM
Macrophage colony-stimulating factor 1 receptor (Homo sapiens), sequence (P07333 whole entry): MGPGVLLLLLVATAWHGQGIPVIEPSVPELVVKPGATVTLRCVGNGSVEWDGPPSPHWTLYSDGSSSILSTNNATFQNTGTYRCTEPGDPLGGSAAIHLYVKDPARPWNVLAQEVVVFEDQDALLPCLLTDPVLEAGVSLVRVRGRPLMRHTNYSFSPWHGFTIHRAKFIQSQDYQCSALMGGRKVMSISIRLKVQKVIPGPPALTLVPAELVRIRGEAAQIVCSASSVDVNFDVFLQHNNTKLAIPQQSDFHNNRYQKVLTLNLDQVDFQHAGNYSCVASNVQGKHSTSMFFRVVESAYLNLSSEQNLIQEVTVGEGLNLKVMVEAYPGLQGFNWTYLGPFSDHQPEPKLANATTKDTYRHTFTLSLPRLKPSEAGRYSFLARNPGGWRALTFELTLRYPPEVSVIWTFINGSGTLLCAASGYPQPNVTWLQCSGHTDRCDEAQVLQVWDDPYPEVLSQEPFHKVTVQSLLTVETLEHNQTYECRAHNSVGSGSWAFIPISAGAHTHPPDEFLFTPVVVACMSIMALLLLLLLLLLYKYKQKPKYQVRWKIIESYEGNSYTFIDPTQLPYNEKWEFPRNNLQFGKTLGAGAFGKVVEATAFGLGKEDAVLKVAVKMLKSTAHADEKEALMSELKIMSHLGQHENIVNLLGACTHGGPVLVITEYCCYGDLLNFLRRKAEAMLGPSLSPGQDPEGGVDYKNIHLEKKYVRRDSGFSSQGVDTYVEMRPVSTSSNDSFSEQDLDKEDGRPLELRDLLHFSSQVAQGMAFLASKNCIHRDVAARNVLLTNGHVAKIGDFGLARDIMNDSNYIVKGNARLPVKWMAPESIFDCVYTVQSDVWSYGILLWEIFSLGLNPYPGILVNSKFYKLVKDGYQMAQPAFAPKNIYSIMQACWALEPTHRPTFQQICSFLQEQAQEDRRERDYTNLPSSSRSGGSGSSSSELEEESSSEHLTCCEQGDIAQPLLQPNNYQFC

[19] = molecular target: Macrophage colony-stimulating factor 1 receptor (Homo sapiens) (UniProt P07333); conditions: at 1 µM
[20] = molecular target: Tyrosine-protein kinase Fyn (Homo sapiens) (UniProt P06241); conditions: at 0.1 µM
Tyrosine-protein kinase Fyn (Homo sapiens), sequence (P06241 2-537 limits assumed): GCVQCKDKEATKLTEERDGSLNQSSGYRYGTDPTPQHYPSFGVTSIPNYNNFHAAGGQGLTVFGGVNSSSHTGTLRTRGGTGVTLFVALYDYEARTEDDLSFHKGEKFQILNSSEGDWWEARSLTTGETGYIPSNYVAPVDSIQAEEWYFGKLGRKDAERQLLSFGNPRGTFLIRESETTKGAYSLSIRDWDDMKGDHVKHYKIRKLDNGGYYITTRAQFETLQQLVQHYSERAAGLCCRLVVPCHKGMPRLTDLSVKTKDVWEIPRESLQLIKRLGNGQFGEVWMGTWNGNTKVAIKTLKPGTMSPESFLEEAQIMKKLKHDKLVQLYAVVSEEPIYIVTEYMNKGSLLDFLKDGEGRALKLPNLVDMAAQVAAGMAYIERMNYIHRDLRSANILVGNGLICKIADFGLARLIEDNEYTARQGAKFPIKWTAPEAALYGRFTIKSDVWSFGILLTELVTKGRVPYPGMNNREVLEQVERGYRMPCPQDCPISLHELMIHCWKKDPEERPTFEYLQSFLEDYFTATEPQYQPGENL

Structure (SMILES)	inhibition [1] [%]	inhibition [2] [%]	inhibition [3] [%]	inhibition [4] [%]	inhibition [5] [%]	inhibition [6] [%]	inhibition [7] [%]	inhibition [8] [%]	inhibition [9] [%]	inhibition [10] [%]	inhibition [11] [%]	inhibition [12] [%]	inhibition [13] [%]	inhibition [14] [%]	inhibition [15] [%]	inhibition [16] [%]	inhibition [17] [%]	inhibition [18] [%]	inhibition [19] [%]	inhibition [20] [%]
CCN1CCC(CC(=O)Nc2n[nH]c3nnc(-c4cccc(F)c4F)cc23)CC1	4.56	1.55	1.21	2.78	1.49	2.04	2.93	2.55	1.27	0.14	-3.93	2.14	-0.76	4.15	-2.23	1.01	1.82	-1.12	5.72	-0.21
CCCN(CCS(C)(=O)=O)Cc1ccc(-c2ccc3ncnc(Nc4ccc(OCc5cccc(F)c5)c(Cl)c4)c3c2)o1	1.08	2.4	2.96	3.32	3.71	-0.2	0.97	3.69	3.24	6.94	4.13	1.28	1.62	2.14	0.99	-1.86	-0.27	0.78	1	1.13
